GLP1R cytotox: cytotoxicity counter-screen for GLP-1 receptor inverse agonists; Potency, µM (titrated, usually from 38.3 µM), usual class: inhibitors; HEK293 cAMP-luciferase reporter cells, luminescence, 24 h; hit rate 0.13% among 410,000;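 also: loss of luciferase light is scored as toxicity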
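Step one: seed cells (200 cells/uL, DMEM with 10% Nu serum, 1% pen-strep). Step two: 12-hour incubation at 37 deg C. Step three: pin 23 nL compound, incubate 24 hr. Step four: add luciferase reagent, read luminescence 12 min later.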
Pin1 inh: inhibitors of human Pin1; hit rate 0.009% among 390,000; Potency, µM (titrated, usually from 115 µM), hits mostly inhibitors; Pin1 FP peptide displacement, HiFluor488, 10 min; Q13526; active = well fitted inhibition curve with a large enough effect in the polarisation, with a control signal flat, not every such curve was filed as active; inconclusive = small, poorly fitted or top-dose-only effect, or effect the other way, or a change in a side signal; inactive = no such curve, though single readings can be large or run the other way; the % refers to the polarisation
Target sequence (Q13526 whole entry, looked up): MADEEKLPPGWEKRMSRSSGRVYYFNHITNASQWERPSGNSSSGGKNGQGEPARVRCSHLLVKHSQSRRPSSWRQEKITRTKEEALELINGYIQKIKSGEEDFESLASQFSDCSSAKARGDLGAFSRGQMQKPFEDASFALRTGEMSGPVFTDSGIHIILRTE
Tb PFK inh: T. brucei PFK enzyme inhibition. T. brucei PFK, ADP-Glo luminescence. O15648. hit rate 0.17% among 330,000. Potency, µM (highest dose often 57.5 µM), hits mostly inhibitors. AID 485367; also: nearly all actives have a fitted effect of over 60% in size
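Luminescent ADP detection (ADP-Glo, two-step: ATP depletion then ADP-to-ATP conversion for luciferase) reported PFK activity after 45 min room-temperature reaction of 1.25 nM enzyme with 0.5 mM F6P and 0.1 mM ATP at pH 8.0.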
Tb PGK inh: blocks T. brucei phosphoglycerate kinase. Potency, µM (highest dose often 57.5 µM), actives largely listed as inhibitors. PGK/GAPDH coupled, Kinase-Glo luminescence, 60 min. hit rate 0.043% among 380,000; also: nearly all actives have a fitted effect of over 60% in size
Target sequence (P07378 whole entry, looked up): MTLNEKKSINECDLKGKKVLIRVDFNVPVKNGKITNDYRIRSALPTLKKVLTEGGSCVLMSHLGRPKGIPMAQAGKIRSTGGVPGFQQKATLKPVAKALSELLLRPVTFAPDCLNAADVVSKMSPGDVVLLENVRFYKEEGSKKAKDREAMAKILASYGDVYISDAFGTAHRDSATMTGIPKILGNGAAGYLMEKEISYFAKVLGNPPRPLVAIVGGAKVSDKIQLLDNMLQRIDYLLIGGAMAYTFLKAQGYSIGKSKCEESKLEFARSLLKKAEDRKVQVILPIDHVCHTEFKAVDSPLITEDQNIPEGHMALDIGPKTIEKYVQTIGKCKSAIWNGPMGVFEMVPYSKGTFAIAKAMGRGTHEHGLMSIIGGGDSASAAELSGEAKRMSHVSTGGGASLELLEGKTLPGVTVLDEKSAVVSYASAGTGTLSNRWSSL
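Luminescent ATP detection (Kinase-Glo Plus) follows a 60-minute room-temperature incubation, with wells lacking PGK as controls. Buffer: 100 mM TEA (pH 7.6), 5 mM MgCl2, 0.01% Tween-20. Coupling enzyme GAPDH (100 nM final) supplies unstable 1,3-BPG in-well.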
GLP1R inv ag: inverse agonists of human GLP-1 receptor. P43220. HEK293 GLP-1R CRE-luciferase, luminescence, 24 h; GLP-1R form is constitutively active. Potency, µM (doses to about 38.3 µM), most hits filed as inhibitors. hit rate 1.6% among 410,000; also: nearly all actives have a fitted effect of over 55% in size
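Stable HEK293 clone (constitutively active GLP-1R + cAMP-response luciferase); 200 cells/uL plated, 12 h pre-culture, compound 24 hr, 37 deg C/5% CO2; detection reagent 12 min RT; luminescence.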
GLP1R ag: agonists of human GLP-1 receptor | HEK293 GLP-1R CRE-luciferase, luminescence, 4-6 h; cells express a hypersensitive GLP-1R form | Potency, µM (doses to about 45.6 µM), usual class: activators | hit rate 0.007% among 380,000 | AID 624172
Numbers stand for hits; i = inactive; ? = inconclusive; nt = not tested or not shown; [ ] = dose if it differs, or a comment. The list is not random: actives were taken first. Their share in the collection is about 1.8%. Unless noted, calls follow the shape of the dose curve; as a rule, active = well fitted curve in the direction sought with a large enough effect; inconclusive = small, poorly fitted or top-dose-only effect, or another doubt; inactive = no such curve, though single readings can be large; an effect the other way counts as inactive or inconclusive.

SMILES | GLP1R cytotox | Pin1 inh | Tb PFK inh | Tb PGK inh | GLP1R inv ag | GLP1R ag
Cc1ccccc1NCC(=O)N/N=C/c1c(C)c(C(=O)c2ccc(Cl)cc2)n2ccccc12 | i | i | i | i | i | i
CNC(=S)NN=C(C)CCCC(C)=NNC(=S)NC | 1.78µM | i | nt | i | ? | i
O=C(c1cc(-c2ccc(Br)cc2)nc2ccccc12)N1CCC1 | i | i | i | i | ? | i
Cc1ccccc1OCC(=O)Nc1sc2c(c1C#N)CC(C)(C)NC2(C)C | i | i | i | i | ? | i
CC(NC(=O)C(Cc1ccccc1)n1cccc1)c1ccccc1 (stereo not given) | i | i | i | i | 11.2µM | i
CCn1cc2nc(SCc3ccc(F)cc3)n(CCc3ccccc3)c(=O)c2n1 | i | ? | nt | i | 7.94µM | nt
N/C(=N\OC(=O)COc1ccc(Br)cc1Cl)c1ccccn1 | i | i | i | i | 10µM | i
COc1cc(Cl)c(C)cc1NC(=O)CCn1c(=O)c2cccn2c2cccnc21 | i | i | nt | i | i | nt
CN(CCOc1ccccc1)CC(O)COc1ccccc1 (stereo not given) | i | i | i | i | ? | i
COc1ccc(C2NCCc3c2[nH]c2ccccc32)cc1CN1CCc2cc(OC)c(OC)cc2C1C (stereo not given) | ? | i | i | i | 8.9µM | i
COc1ccc(-n2c(SCC(=O)Nc3nnc(C)s3)nc3c([nH]c4ccccc43)c2=O)cc1 | i | i | nt | i | i | nt
O=C1C(Nc2cccc(O)c2)=C(N2CCCCC2)C(=O)c2ccccc21 | 3.55µM | i | i | i[11.5 µM] | ? | i
N#Cc1nc(Nc2cc(Cl)cc(Cl)c2)nc(NC2CCCC2)n1 | nt | i | nt | nt | nt | nt
Cc1ccc(S(=O)(=O)/C(=C/Cl)NC(=O)c2ccccc2)cc1 | 6.31µM | i | i | i | 10µM | i
CCCCC[C@H](O)/C=C/[C@H]1C=CC(=O)[C@@H]1C/C=C\CCCC(=O)O | nt | nt | 30µM | nt | nt | nt
O=C(Nc1ccc(Br)cc1F)C1CCN(c2nc3ccccc3[nH]2)CC1 | i | ? | nt | i | i | nt
Cc1ccc(-c2nnc(Nc3ccc(Br)cc3)c3ccccc23)cc1S(=O)(=O)NCC1CCCO1 (stereo not given) | i | i | nt | i | ? | nt
CCc1nnc(NC(=O)C2CCCN(C(=O)c3ccoc3)C2)s1 (stereo not given) | nt | i | nt | nt | nt | nt
CCCN(CCC)c1nc(N)nc(-c2cc(Cl)ccc2OC)n1 | i | i | i | i | 8.91µM | i
O=[N+]([O-])c1cnc(Sc2ccncn2)s1 | 2.8µM | i | i | i | ? | i
CCN(CC)c1ccc(NC(=O)CN2CCN(c3ccc(F)cc3)CC2)cc1 | i | i | i | i | 10µM | i
COc1ccc(NS(=O)(=O)c2cccc(NC(=O)c3ccc(S(=O)(=O)N4CCCCCC4)cc3)c2)cc1 | i | ? | i | i | 7.94µM | i
CCCCn1c(Oc2cccc(C(=O)OC)c2)nc2c1c(=O)n(C)c(=O)n2C | i | i | nt | i | i | nt
CCn1c(=N)c(C(=O)NCc2cccnc2)cc2c(=O)n3cc(C)ccc3nc21 | i | ? | nt | i | i | i
Cc1ccc(C(=O)NCCNc2ccc([N+](=O)[O-])cc2C(F)(F)F)cc1 | ? | i | i | i | 10µM | i
SMILES | GLP1R cytotox | Pin1 inh | Tb PFK inh | Tb PGK inh | GLP1R inv ag | GLP1R ag
CCOc1cc(/C=N/NC(=O)c2ccc(-c3csc(Nc4ccc(C)cc4)n3)cc2)ccc1OCC(=O)O | i | nt | ? | 13µM | i | i
O=C1c2ccccc2C(=O)N1c1cccc2ncccc12 | nt | i | nt | nt | nt | nt
Cc1c2cc(O)c(=O)cc-2oc2cc(O)c(O)cc12 | ? | ? | 3.38µM | ? | i | i
Fc1ccc2cnc(-c3ccccc3)c(-c3cc(C(F)(F)F)cc(C(F)(F)F)c3)c2c1 | i | i | i | i | 4.5µM | i
COc1cc(OC)c(-c2c3cc(O)c(=O)cc-3oc3cc(O)c(O)cc23)cc1OC | ? | ? | ? | ? | 4.47µM | i
Cc1cccc(NC(=O)c2c(NC(=O)c3ccco3)sc3c2CCC(C(C)(C)C)C3)c1 (stereo not given) | i | i | nt | i | i | nt
CC(/C=C1\SC(=S)N(CCCC(=O)Nc2ccc(C(=O)O)c(O)c2)C1=O)=C\c1ccccc1 | i | 54µM | i | i | nt | nt
CCCOc1ccc(C(=O)N(Cc2ccc(Cl)cc2)Cc2ccco2)cc1 | i | i | nt | nt | ? | nt
Cc1cc(N2CCN(Cc3nc(-c4ccc(Cl)cc4)oc3C)CC2)cc(C)n1 | ? | i | i | i | 1µM | i
COc1ccc(-c2nc(CN3CCN(Cc4ccccc4)CC3)c(C)o2)cc1 | i | i | i | i | ? | i
COc1ccc2c(C)cc(SCC(=O)NC3CCCC3)nc2c1 | i | i | i | i | 11µM | i
CCOC(=O)c1c(C)[nH]c(C(=O)OCC(=O)N2c3ccccc3CC2C)c1C (stereo not given) | i | i | i | i | 8.91µM | i
c1ccc2c(c1)CCN(c1nc(CN3CCOCC3)nc3sc4c(c13)CCCC4)C2 | i | i | i | i | 8.91µM | i
O=C(NCC(c1ccco1)N1CCCC1)c1sc2ccccc2c1Cl (stereo not given) | i | i | i | i | i | i
COc1ccccc1C(=O)NNC(=O)c1cccc(O)c1 | i | i | i | i | ? | i
CCCCOc1ccc(C2C(=O)N(C3CCCCC3)CC(=O)N2C2CCCCC2)cc1 (stereo not given) | i | i | nt | i | i | nt
FC(F)(F)c1nc(N2CCCC2)ncc1-c1nnnn1-c1ccc(Cl)cc1 | i | i | i | i | 7.1µM | i
CC1CCN(c2nc3ccc(C(=O)NC(C)C)cc3s2)CC1 | i | i | nt | i | 5.01µM | nt
CC(C)=CCCC(C)CN1CCC(N2CCC(C(=O)NC(C)C)CC2)CC1 (stereo not given) | i | i | i | i | ? | i
COc1cccc(CN2C(=O)c3ccccc3Sc3ccc(C(=O)NCCc4ccc(Cl)cc4)cc32)c1 | i | i | nt | i | i | nt
COC(=O)c1nn(-c2ccccc2)c(Cl)c1/C=N/OCc1ccc(C)cc1 | i | i | i | i | 13µM | i

Source: PubChem (National Center for Advancing Translational Sciences (NCATS))
